# Inconclusive results are not listed. A call without a number means that no potency is given here. Active and inactive are the calls of the source. Calls come from the whole dose curve; as a rule, active = well fitted curve in the direction sought with a large enough effect; inconclusive = small, poorly fitted or top-dose-only effect, or another doubt; inactive = no such curve, though single readings can be large; an effect the other way counts as inactive or inconclusive.
# Assays:
# [1] = Quantitative High-Throughput drug screen in 47 multiple myeloma cell lines against the NCATS MIPE library collection: FR4_PLB cell viability assay (AID 1918924; note: nearly all actives have a fitted effect of over 35% in size; note: potency is the fitted concentration of half-maximal effect)
# Method in brief: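 qHTS of the MIPE 4.0 collection: 500 myeloma cells/well, 48 h drug exposure at 37C in 5% CO2, then CellTiter-Glo for 5 min at room temperature before luminescence reading.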
# [2] = Quantitative High-Throughput drug screen in 47 multiple myeloma cell lines against the NCATS MIPE library collection: Delta47_JCRB cell viability assay (AID 1918925; note: nearly all actives have a fitted effect of over 45% in size; note: potency is the fitted concentration of half-maximal effect)
# Method in brief: (§1)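 Luminescent ATP measurement with CellTiter-Glo gives viability, scaled between DMSO-only wells (100%) and media-only wells (0%). Cells, 500 per well, faced library compounds for 48 hours at 37C.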
# [3] = Quantitative High-Throughput drug screen in 47 multiple myeloma cell lines against the NCATS MIPE library collection: EJM_DSMZ cell viability assay (AID 1918926; note: nearly all actives have a fitted effect of over 30% in size; note: potency is the fitted concentration of half-maximal effect)
# Method in brief: as §1
# [4] = molecular target: Luciferin 4-monooxygenase (Photinus pyralis) (UniProt P08659); experiment: Primary firefly luciferase (FLuc) qHTS assay for identification of artifact compounds. (AID 1845220); note: nearly all actives have a fitted effect of over 60% in size; note: potency is the fitted concentration of half-maximal effect
# Method in brief: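 Reaction readout was CCD-imaged luminescence, taken 5 min after adding 10 nM purified firefly enzyme to compound-treated wells holding 10 uM luciferin and ATP in pH 7.6 buffer.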
# [5] = Primary fluorescence-based thiol-reactive (MSTI) qHTS assay for identification of artifact compounds. (AID 1845221);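 note: series mostly up to about 54 µM; thiol-reactive compounds lower the probe fluorescence signal; nearly all actives have a fitted effect of over 65% in size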
# Method in brief: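 Reactivity toward the thiol probe MSTI (4 uM) is scored by fluorescence at Ex/Em 525/598 nm after 1 h at room temperature. Acetyl-MSTI and MSTI define the activity scale.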
# [6] = system: Nanoluciferase (engineered Oplophorus gracilirostris luciferase); experiment: Primary Nanoluciferase (NLuc) qHTS assay for identification of artifact compounds. (AID 1845222);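 note: NLuc secreted into diluted conditioned medium of S16 cells; series mostly up to about 54 µM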
# Method in brief: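 Concentration-response data were obtained by luminescence after 5 min with Nano-Glo substrate at 1:100. The enzyme was diluted S16 NLuc-expressing cell medium, preincubated with compound for 15 min at RT. Curves were fitted with a 4-parameter Hill model.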
# [7] = Primary redox qHTS assay for identification of artifact compounds. (AID 1845223)
# Method in brief: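 Redox-cycling detection via DTT (250 uM final) oxidation coupled to Amplex Red (25 uM)/HRP (250 mU/mL) in HBSS. 15 min preincubation plus 30 min after DTT, room temperature. Ex/Em 525/598 nm; 4-parameter Hill fit against DMSO and 10 uM DA3003.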
# [8] = molecular target: Phospholipid hydroperoxide glutathione peroxidase GPX4 (Homo sapiens) (UniProt P36969); experiment: Primary qHTS Assay for Inhibitors of Recombinant Selenoprotein Glutathione Peroxidase 4 (GPX4) (AID 1845192); note: nearly all actives have a fitted effect of over 65% in size
# Chain of Phospholipid hydroperoxide glutathione peroxidase GPX4 (Homo sapiens) (P36969 whole entry, looked up): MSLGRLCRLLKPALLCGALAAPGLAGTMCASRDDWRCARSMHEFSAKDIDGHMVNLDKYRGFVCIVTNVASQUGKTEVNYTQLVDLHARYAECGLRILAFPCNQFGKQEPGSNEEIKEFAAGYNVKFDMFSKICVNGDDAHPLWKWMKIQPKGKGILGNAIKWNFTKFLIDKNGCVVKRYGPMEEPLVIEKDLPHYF
# Method in brief: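 qHTS, GR-coupled: GPX4 200 nM + cpd 30 min RT → GSH 1 mM, NADPH 0.5 mM, GR 100 nM → CHP 0.5 mM start; fluor 340/450 at t0 and t15 min; no-enzyme wells as control.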
structure (smiles),measurement,setting,value
O=C(OCC#CCSc1nnc(-c2cccc3ccccc23)o1)c1cc2ccccc2s1,Potency,[1],inactive
same,Potency,[2],inactive
same,Potency,[3],23.5 µM (active)
CC(=Cc1ccccc1)C=C1SC(=S)N(CC(=O)O)C1=O,Potency,[1],inactive
same,Potency,[2],inactive
same,Potency,[3],inactive
O=C(O)[C@H]1O[C@H](Oc2cc3oc(-c4ccccc4)cc(=O)c3c(O)c2O)[C@H](O)[C@@H](O)[C@H]1O,Potency,[1],26.4 µM (active)
Cc1ccn(-c2ccc(-c3ncco3)cc2)c(=O)c1-c1ccc2nc(N)ncc2c1,Potency,[4],inactive
same,Potency,[5],inactive
same,Potency,[6],inactive
same,Potency,[1],inactive
same,Potency,[3],inactive
O=C1NC(=O)C(=Cc2ccc(-c3ccc(F)cc3)o2)S1,Potency,[1],inactive
CCC(=O)O[C@]1(C(=O)CO)CC[C@H]2[C@@H]3CCC4=CC(=O)CC[C@]4(C)[C@@H]3CC[C@@]21C,Potency,[1],inactive
same,Potency,[2],inactive
same,Potency,[3],inactive
NC(=O)c1ccc2nc(-c3ccc(Oc4ccc(Cl)cc4)cc3)[nH]c2c1,Potency,[4],3.38 µM (active)
same,Potency,[5],inactive
same,Potency,[6],inactive
same,outcome,[7],inactive
same,Potency,[1],0.166 µM (active)
same,Potency,[2],0.0264 µM (active)
same,Potency,[3],inactive
CC(C)OC(=O)CCCC=CC[C@@H]1[C@H](C=C[C@@H](O)COc2cccc(C(F)(F)F)c2)[C@H](O)C[C@@H]1O,Potency,[1],29.6 µM (active)
same,Potency,[2],14.8 µM (active)
C[C@H]1[C@H](NC(=O)C(=NOC(C)(C)C(=O)O)c2csc(N)n2)C(=O)N1S(=O)(=O)O,Potency,[1],inactive
same,Potency,[2],inactive
same,Potency,[3],inactive
Cc1[nH]c(C=C2C(=O)Nc3ccc(S(=O)(=O)Cc4c(Cl)cccc4Cl)cc32)c(C)c1C(=O)N1CCC[C@H]1CN1CCCC1,Potency,[1],23.5 µM (active)
same,Potency,[2],5.9 µM (active)
Clc1ccc(-c2nc3sccn3c2C=NOCc2ccc(Cl)c(Cl)c2)cc1,Potency,[1],inactive
COc1ccc(C2CC(c3ccccc3)=NN2c2ccc(S(N)(=O)=O)cc2)cc1 (stereo not drawn),Potency,[5],inactive
same,Potency,[6],inactive
same,outcome,[7],inactive
NC[C@@H]1O[C@@H](O[C@H]2[C@@H](O)[C@H](O[C@@H]3[C@@H](O)[C@@H](N)C[C@H](N)[C@H]3O[C@H]3O[C@H](CN)[C@@H](O)[C@@H](O)[C@H]3N)O[C@H]2CO)[C@H](N)[C@@H](O)[C@@H]1O,Potency,[1],inactive
same,Potency,[2],inactive
same,Potency,[3],inactive
CO[C@H]1C=CC=C(C)C(=O)NC2=CC(=O)C(NCCN(C)C)=C(C[C@@H](C)C[C@H](OC)[C@@H](O)[C@@H](C)C=C(C)[C@@H]1OC(N)=O)C2=O,Potency,[1],0.166 µM (active)
same,Potency,[2],0.0469 µM (active)
same,Potency,[3],1.48 µM (active)
COC[C@@H](c1ccc(C(F)(F)F)cc1)N1CCN(C2(C)CCN(C(=O)c3c(C)ncnc3C)CC2)C[C@H]1C,Potency,[1],inactive
same,Potency,[2],23.5 µM (active)
same,Potency,[3],inactive
NS(=O)(=O)c1cccc2c1C(=O)c1cccc(O)c1C2=O,Potency,[8],inactive
same,Potency,[1],0.935 µM (active)
same,Potency,[2],0.418 µM (active)
same,Potency,[3],0.935 µM (active)
O=C(CCc1ccc(O)cc1)c1c(O)cc(O)cc1O[C@@H]1O[C@H](CO)[C@H](O)[C@H](O)[C@H]1O,Potency,[1],inactive
same,Potency,[2],inactive
same,Potency,[3],inactive
Cc1c(O)cccc1C(=O)N[C@@H](CSc1ccccc1)[C@H](O)CN1C[C@H]2CCCC[C@@H]2C[C@@H]1C(=O)NC(C)(C)C,Potency,[1],26.4 µM (active)
same,Potency,[2],20.9 µM (active)
same,Potency,[3],23.5 µM (active)
Cc1nnc(C(C)C)n1C1C[C@H]2CC[C@@H](C1)N2CC[C@H](NC(=O)C1CCC(F)(F)CC1)c1ccccc1 (stereo partly drawn),Potency,[1],inactive
same,Potency,[2],16.6 µM (active)
NS(=O)(=O)c1ccc(NC2=CC(=O)c3ccccc3C2=O)cc1,Potency,[8],inactive
same,Potency,[1],2.96 µM (active)
same,Potency,[2],18.7 µM (active)
same,Potency,[3],inactive
COC(=O)N[C@H](C(=O)N1CCC[C@@H]1c1ncc(-c2ccc(-c3ccc(-c4cnc([C@@H]5CCCN5C(=O)[C@@H](NC(=O)OC)C(C)C)[nH]4)cc3)cc2)[nH]1)C(C)C,Potency,[1],23.5 µM (active)
same,Potency,[2],20.9 µM (active)
O=C1c2ccccc2-[n+]2ccc3c([nH]c4ccccc43)c21,Potency,[8],inactive
same,Potency,[1],1.32 µM (active)
same,Potency,[2],1.32 µM (active)
same,Potency,[3],1.48 µM (active)
CCOC1OC(=O)C[C@H]1NC(=O)[C@@H]1CCCN1C(=O)[C@@H](NC(=O)c1ccc(N)c(Cl)c1)C(C)(C)C (stereo partly drawn),Potency,[1],inactive
same,Potency,[2],inactive
same,Potency,[3],inactive
C[C@]12CC[C@@H]3c4ccc(O)cc4CC[C@H]3[C@H]1C[C@@H](O)[C@H]2O,Potency,[1],inactive
same,Potency,[2],2.64 µM (active)
CON=C(C(=O)N[C@@H]1C(=O)N2C(C(=O)OCOC(=O)C(C)(C)C)=C(C=Cc3scnc3C)CS[C@H]12)c1csc(N)n1,Potency,[1],inactive
same,Potency,[2],inactive
same,Potency,[3],inactive
NC(=O)c1cccc2[nH]c(-c3ccc([C@H]4CCCN4)cc3F)nc12,Potency,[5],inactive
same,Potency,[6],inactive
same,outcome,[7],inactive
same,Potency,[1],inactive
same,Potency,[3],inactive
CC=CC(=O)N(CC)c1ccccc1C,Potency,[1],inactive
same,Potency,[2],inactive
same,Potency,[3],inactive
CC(C)(C)OC(=O)N[C@H]1CCCCCC=C[C@@H]2C[C@@]2(C(=O)NS(=O)(=O)C2CC2)NC(=O)[C@@H]2C[C@@H](OC(=O)N3Cc4cccc(F)c4C3)CN2C1=O,Potency,[4],inactive
same,Potency,[5],inactive
same,Potency,[6],inactive
same,Potency,[1],inactive
same,Potency,[2],inactive
same,Potency,[3],inactive
C=C1C(=O)OC(CCCCCCCC)C1C(=O)O (stereo not drawn),Potency,[8],inactive
same,Potency,[2],14.8 µM (active)
C[N+](C)(C)CC(=O)O,Potency,[1],inactive
same,Potency,[3],inactive
CN(C)CCC=C1c2ccccc2COc2ccc(CC(=O)O)cc21,Potency,[1],inactive
same,Potency,[3],inactive

# Source: PubChem BioAssay (NCATS)
